Eight compounds from PubChem BioAssay (NCI) can be followed below.

Among the test systems are NCI-H23 lung; NCI-H226 lung; NCI-H322M lung; HOP-62 NSCLC; NCI-H460 lung; NCI-H522 lung; A549/ATCC NSCLC; 786-0 renal; COLO 205 colon; DU-145 prostate; K-562 leukemia; MALME-3M melanoma; MDA-MB-231 breast; RXF 393 renal; SF-268 CNS; SF-295 CNS; SF-539 CNS; UACC-257 melanoma; M14 melanoma.
Common to all, as to test: NCI-60 one-dose screen, 48 h (100 = growth as untreated, 0 = no growth, -100 = all killed)
Conditions in all cases: 10 µM unless noted

Structures are written as SMILES. The panel holds about 83,000 compounds, 20% with a hit somewhere; the sample as a whole holds those more often.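 For each line, cells grew in 96-well plates with the test compound present at a single concentration for 48 hours.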 A number with no mark means an inactive call. Active and inactive are the calls of the source. The calls were made as follows: active = growth percent below 10; inactive = the rest.

Consider `O=C(O)c1ccccc1Oc1cc(-c2ccco2)nc(OCCN2CCOCC2)n1`, for which the growth was 106% in the assay on NCI-H23 lung; 97% in the assay with NCI-H226 lung; 94.6% with NCI-H322M lung; 99.9% in the assay with HOP-62 NSCLC; 116% in the assay with NCI-H460 lung; 92.1% with NCI-H522 lung. For the same compound, the growth was 106% with A549/ATCC NSCLC; 96.5% with 786-0 renal; 103% with COLO 205 colon; 113% with DU-145 prostate; 107% in the assay on K-562 leukemia; 98.3% with MALME-3M melanoma. In addition, the growth is 98.8% with MDA-MB-231 breast; 115% with RXF 393 renal; 114% with SF-268 CNS; 102% in the assay with SF-295 CNS; 108% in the assay on SF-539 CNS; 108% in the assay on UACC-257 melanoma. In the assay on M14 melanoma, the growth is 99.1%.

For the compound `C=C1C(=O)O[C@H]2[C@H]1CC/C(COC(=O)N[C@@H](Cc1c[nH]c3ccccc13)C(=O)OC)=C\CC[C@@]1(C)O[C@@H]21`, the growth in the assay on NCI-H23 lung is 68.5%; with NCI-H226 lung, 58.4%; in the assay on NCI-H322M lung, 80.5%; with HOP-62 NSCLC, 68.8%; with NCI-H460 lung, 40.5%; with NCI-H522 lung it was -71.1% (active). For the same compound, the growth in the assay with A549/ATCC NSCLC is 47.2%; with 786-0 renal it was -48.6% (active); with COLO 205 colon, -69.2% (active); in the assay on DU-145 prostate it was 20.5%; in the assay on K-562 leukemia it was -1.67% (active); in the assay on MALME-3M melanoma it was -38.4% (active). Also, the growth was 25.2% in the assay with MDA-MB-231 breast; -55.4% (active) in the assay with RXF 393 renal; 46.7% in the assay with SF-268 CNS; 72.3% in the assay on SF-295 CNS; 25.3% in the assay with SF-539 CNS; 11.5% in the assay on UACC-257 melanoma. Also, the growth in the assay on M14 melanoma is -45.3% (active).

Turning to `Brc1ccsc1Br`, the growth was 107% in the assay on NCI-H23 lung; 104% with NCI-H226 lung; 125% in the assay on NCI-H322M lung; 93.4% in the assay on HOP-62 NSCLC; 111% in the assay on NCI-H460 lung; 95.9% in the assay on NCI-H522 lung. For the same compound, the growth with A549/ATCC NSCLC was 105%; in the assay on 786-0 renal, 108%; in the assay with COLO 205 colon, 103%; in the assay on DU-145 prostate, 126%; in the assay with K-562 leukemia, 108%; in the assay on MALME-3M melanoma it was 114%. In addition, the growth with MDA-MB-231 breast is 116%; in the assay on RXF 393 renal, 117%; in the assay with SF-268 CNS, 113%; in the assay on SF-295 CNS, 126%; in the assay on SF-539 CNS it was 106%; with UACC-257 melanoma, 111%. The growth with M14 melanoma was 106%.

Turning to `COc1ccc(-c2cc(C(=O)Nc3ccc(Br)cc3)nc3[nH]c(=O)sc23)cc1`, the growth with NCI-H23 lung is 23.6%; in the assay with NCI-H226 lung, 63.4%; with NCI-H322M lung, 46.8%; in the assay on HOP-62 NSCLC it was 72.7%; in the assay on NCI-H460 lung, 28.8%; in the assay with NCI-H522 lung, -9.13% (active). Further, the growth in the assay on A549/ATCC NSCLC is 20.3%; in the assay on 786-0 renal, 57.2%; in the assay with COLO 205 colon, 42.3%; in the assay on DU-145 prostate it was 54.9%; in the assay with K-562 leukemia, 27%; with MALME-3M melanoma it was 25%. The growth in the assay on MDA-MB-231 breast was 84.8%; in the assay on RXF 393 renal it was 65.1%; in the assay with SF-268 CNS, 51.6%; in the assay with SF-295 CNS it was 53.2%; in the assay with SF-539 CNS, 43.6%; in the assay on UACC-257 melanoma it was 16.4%. Besides, the growth in the assay on M14 melanoma is 44.4%.

Consider `FC(F)(F)c1nn[nH]n1`, for which the growth is 96.6% with NCI-H23 lung; 94.8% with NCI-H226 lung; 111% in the assay on NCI-H322M lung; 125% in the assay on HOP-62 NSCLC; 117% in the assay on NCI-H460 lung; 102% with NCI-H522 lung. Moreover, the growth in the assay with A549/ATCC NSCLC was 94.1%; with 786-0 renal, 107%; in the assay on COLO 205 colon, 122%; with DU-145 prostate, 99.5%; in the assay with K-562 leukemia, 113%; in the assay on MALME-3M melanoma, 100%. Moreover, the growth in the assay with MDA-MB-231 breast was 116%; in the assay with RXF 393 renal, 104%; in the assay on SF-268 CNS it was 94.5%; with SF-295 CNS, 106%; in the assay on SF-539 CNS, 106%; in the assay with UACC-257 melanoma, 110%. In addition, the growth with M14 melanoma is 112%.

Consider `C#CCO[C@H]1CC[C@H](OCC#C)[C@@H]2[C@H]1[C@H]1C[C@@H]3[C@@]4(C)CCC[C@@](C)(C(=O)OC)[C@@H]4CC[C@@]23C=C1C(C)C`, for which the growth in the assay with NCI-H23 lung is 64.3%; in the assay with NCI-H226 lung it was 81.7%; in the assay on NCI-H322M lung it was 88.5%; in the assay with HOP-62 NSCLC, 77.5%; in the assay on NCI-H460 lung, 104%; in the assay on NCI-H522 lung, -66.5% (active). Also, the growth is 57.1% with A549/ATCC NSCLC; -23.5% (active) in the assay on 786-0 renal; 83.5% in the assay on COLO 205 colon; 94.3% with DU-145 prostate; 79.7% in the assay with K-562 leukemia; -41.7% (active) in the assay with MALME-3M melanoma. The growth in the assay on MDA-MB-231 breast is 65%; in the assay with RXF 393 renal it was 94.9%; in the assay on SF-268 CNS, 81.1%; with SF-295 CNS, 92.7%; with SF-539 CNS, 70.9%; with UACC-257 melanoma, 56%. In addition, the growth with M14 melanoma was 93.8%.

For the compound `CC(C)CC(=O)C(CCc1ccccn1)C(C)C` (configuration not stated), the growth is 98.4% in the assay on NCI-H23 lung; 97.9% in the assay with NCI-H226 lung; 116% in the assay with NCI-H322M lung; 112% with HOP-62 NSCLC; 107% in the assay on NCI-H460 lung; 95.3% with NCI-H522 lung. Besides, the growth in the assay with A549/ATCC NSCLC is 93.9%; with 786-0 renal, 105%; with COLO 205 colon, 130%; in the assay on DU-145 prostate, 111%; in the assay with K-562 leukemia, 107%; in the assay with MALME-3M melanoma it was 109%. The growth in the assay on MDA-MB-231 breast was 108%; with RXF 393 renal it was 124%; with SF-268 CNS it was 103%; with SF-295 CNS, 95.2%; in the assay on SF-539 CNS it was 106%; with UACC-257 melanoma, 92.4%. Also, in the assay on M14 melanoma, the growth was 105%.

Turning to `COc1ccc(C(=O)N2N=C(c3ccc(F)cc3)CC2c2cn(-c3ccccc3)nc2-c2ccccc2)cc1` (configuration not stated), the growth in the assay on NCI-H23 lung is 51%; in the assay on NCI-H226 lung, 91.2%; in the assay with NCI-H322M lung, 80%; in the assay on HOP-62 NSCLC it was 40.5%; in the assay on NCI-H460 lung, 53.3%; in the assay on NCI-H522 lung, 52.4%. In addition, the growth with A549/ATCC NSCLC was 41.1%; with 786-0 renal it was 69.6%; in the assay on COLO 205 colon it was 57%; with DU-145 prostate, 57.5%; in the assay on K-562 leukemia, 40.3%; in the assay on MALME-3M melanoma it was 73.7%. For the same compound, the growth was 60.2% in the assay on MDA-MB-231 breast; 73.7% in the assay on RXF 393 renal; 70.1% with SF-268 CNS; 65.1% with SF-295 CNS; 85.7% in the assay on SF-539 CNS; 78.6% with UACC-257 melanoma. For the same compound, in the assay with M14 melanoma, the growth is 55%.
